High-throughput results as filed in PubChem.
APOBEC3A inh: APOBEC3A ssDNA deaminase inhibitors, primary screen, selectivity assay for APOBEC3G inhibitor project, biochemical, FAM/TAMRA oligo cleavage fluorescence; DNA dC->dU-editing enzyme APOBEC-3A (Homo sapiens), P31941; recombinant A3A, FAM/TAMRA ssDNA deamination fluorescence; inhibition, % at 20 µM; 330,000 compounds, 0.41% hits; AID 493011, 2011;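 active = at least 40% inhibition at 20 µM here, with at most 30% in a related deaminase screen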;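 also: plate controls were A3A with DMSO for no effect and wells lacking A3A enzyme for full effect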
rCAG binder: binders of r(CAG) RNA repeats, primary screen, biochemical, fluorescence; 370,000 compounds, 1.3% hits; inhibition, % at 3 µM; AID 651821, 2012; r(CAG) RNA repeat, TO-PRO-1 dye displacement fluorescence;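 active = inhibition above the plate cutoff, the mean of all test compounds on that plate plus 3 SD, cut at about 35% in these data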;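 also: 0% = DMSO alone and 100% = 100 µM mitoxantrone as full dye displacement; higher means more dye released from RNA so lower well fluorescence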
ALR inh: inhibitors of human ALR sulfhydryl oxidase, primary screen, biochemical, H2O2 detection, HRP-luminol luminescence, single point. inhibition, % (no concentration beside the values). FAD-linked sulfhydryl oxidase ALR (Homo sapiens), P55789. purified ALR, DTT oxidation. 290,000 compounds, 3.8% hits;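 active = mean replicate inhibition above about 79%, with every replicate also reaching it, limit read from the data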
Target sequence (P55789 whole entry, looked up): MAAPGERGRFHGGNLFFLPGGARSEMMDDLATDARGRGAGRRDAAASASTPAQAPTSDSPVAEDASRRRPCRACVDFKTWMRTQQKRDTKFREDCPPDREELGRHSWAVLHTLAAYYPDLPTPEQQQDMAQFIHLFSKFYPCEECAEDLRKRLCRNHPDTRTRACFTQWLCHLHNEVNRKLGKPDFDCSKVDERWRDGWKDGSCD
aDG glyco act: activators of alpha-DG glycosylation, primary screen, uHTS, Pro5-aDG cells, AlphaScreen; 360,000 compounds, 0.22% hits; activation, % at 10 µM; alpha-DG glycosylation AlphaScreen (IIH6); 0% Pro5, 100% B10-LARGE cell signal;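 active = activation of at least 8% versus controls, or a plate z-score of at least 8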;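 also: Pro5 are CHO cells carrying HIG-tagged alpha-DG that lacks glycosylation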
PHOSPHO1 block: PubChem AID 1565; recombinant PHOSPHO1, absorbance phosphatase assay; Phosphoethanolamine/phosphocholine phosphatase (Homo sapiens), Q8TCT1; inhibition, % at 13.3 µM; 290,000 compounds, 1.1% hits; in the data active = inhibition above about 60%
Target sequence (Q8TCT1 whole entry, looked up): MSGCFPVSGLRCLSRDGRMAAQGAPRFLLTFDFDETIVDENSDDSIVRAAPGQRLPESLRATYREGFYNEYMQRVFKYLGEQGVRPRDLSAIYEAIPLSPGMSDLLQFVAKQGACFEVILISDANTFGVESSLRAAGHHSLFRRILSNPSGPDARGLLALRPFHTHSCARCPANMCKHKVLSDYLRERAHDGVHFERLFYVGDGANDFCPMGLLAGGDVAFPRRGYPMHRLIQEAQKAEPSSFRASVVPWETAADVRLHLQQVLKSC
APOBEC3G inh: APOBEC3G DNA deaminase inhibitors, primary screen, biochemical, fluorescence, single-stranded DNA substrate, uHTS | AID 493012, 2011 | DNA dC->dU-editing enzyme APOBEC-3G (Homo sapiens), Q9HC16 | inhibition, % at 20 µM | recombinant A3G, ssDNA deamination FAM/TAMRA fluorescence | 330,000 compounds, 0.28% hits;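 active = inhibition of at least 40% at 20 µM, with no more than 30% in the related APOBEC3A deaminase screen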;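 also: plate controls were DMSO wells with A3G for no effect and wells lacking A3G enzyme for full effect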
Active calls of the source: *. Shown are actives, neighbours in structure and some others; about 5.4% of the full set was active somewhere.

For CCOc1ccc(C(=O)Nc2cccc(C(=O)O)c2C)cc1Cl the results were APOBEC3A inh 8, rCAG binder 1, ALR inh -1, aDG glyco act 0, PHOSPHO1 block 8 and APOBEC3G inh -11.
COCCNC(=O)C1Nc2ccc(OC(F)(F)F)cc2C2C=CCC12 (centres undefined) was read as APOBEC3A inh 0, rCAG binder 29, ALR inh 0, aDG glyco act 0 and APOBEC3G inh -11.
CCOc1ccccc1N1CCN(S(=O)(=O)c2ccc3c4c(cccc24)C(=O)N3)CC1 was read as APOBEC3A inh 18, rCAG binder 37*, ALR inh -47, aDG glyco act 0, PHOSPHO1 block -40 and APOBEC3G inh 5.
For N#Cc1ccc2nc(-c3ccc(CN4CCC5(CC4)CNc4ccccc45)cc3)c(-c3ccccc3)nc2c1 the results were rCAG binder 11.
For COC(=O)CC1C(=O)NCCN1C(=O)c1ccccc1 (centres undefined) the results were APOBEC3A inh -2, rCAG binder -1, ALR inh 6, aDG glyco act 0, PHOSPHO1 block -13 and APOBEC3G inh -4.
`CCN(CC)c1ccc(NC(=O)COC(=O)c2ccc3ccccc3n2)cc1` gave APOBEC3A inh -7, rCAG binder -3, ALR inh 99*, aDG glyco act 0, PHOSPHO1 block -20 and APOBEC3G inh -7.
CCc1ccccc1-c1cc(C(=O)OC)c2n(c1=O)CCC2 was read as rCAG binder 0.
Screening CCOC(=O)CNc1c(-c2ccc(OC)cc2)nc2ccc(Cl)cn12 returned APOBEC3A inh -2, rCAG binder -1, ALR inh 68, aDG glyco act 0, PHOSPHO1 block 1 and APOBEC3G inh -5.
Cc1ccc(NCc2ccc([N+](=O)[O-])s2)cc1 was read as APOBEC3A inh -3, rCAG binder -3, ALR inh 98*, aDG glyco act 0, PHOSPHO1 block 29 and APOBEC3G inh 1.
`Cc1cc(NS(=O)(=O)c2ccc(NC(=O)CSc3nnc(-c4ccco4)n3N)cc2)nc(C)n1` gave APOBEC3A inh -2, rCAG binder 0, ALR inh 20, aDG glyco act 0, PHOSPHO1 block -11 and APOBEC3G inh -5.
Screening N#Cc1ccc(COC(=O)CSc2nnc(N)s2)cc1 returned APOBEC3A inh 1, rCAG binder 5, ALR inh 97*, aDG glyco act 0, PHOSPHO1 block -4 and APOBEC3G inh -5.
Screening O=C(CSc1nc(C2CC2)nc2sc3c(c12)CCCC3)NCc1ccco1 returned APOBEC3A inh 1, rCAG binder 3, ALR inh -1, aDG glyco act 0, PHOSPHO1 block 16 and APOBEC3G inh 1.
For COc1ccc(OC)c(CCNC(=O)CS(=O)(=O)Cc2nc(-c3ccccc3Cl)oc2C)c1 the results were APOBEC3A inh -3, rCAG binder -5, ALR inh -8, aDG glyco act 0, PHOSPHO1 block 27 and APOBEC3G inh -5.
CCc1nnc(NC(=O)c2sc3nc4cc(C)ccc4cc3c2N)s1 was read as APOBEC3A inh -4, rCAG binder 9, ALR inh -1, aDG glyco act 0, PHOSPHO1 block 99* and APOBEC3G inh -8.
C[C@@H]1ON(C)[C@H]2C[C@H]3c4cc(-c5cc6ccccc6o5)ccc4CCN3C[C@@H]12 was read as rCAG binder 8.
O=C(Nc1ccccc1)Nc1nc(-c2ccc(Cl)cc2)cs1 was read as APOBEC3A inh -4, rCAG binder 17, ALR inh -11, aDG glyco act 0, PHOSPHO1 block -6 and APOBEC3G inh -6.
Screening CCCOC(=O)c1c(NC(=O)CCC(=O)O)sc2c1CCCCC2 returned APOBEC3A inh 2, rCAG binder 1, ALR inh 89*, aDG glyco act 0, PHOSPHO1 block -4 and APOBEC3G inh 0.
For Cc1ccccc1/C=N/Nc1nc2ccccc2[nH]1 the results were APOBEC3A inh -2, rCAG binder 3, ALR inh 73, aDG glyco act 0, PHOSPHO1 block -3 and APOBEC3G inh -6.
Screening COc1ccc(S(=O)(=O)Nc2nc3ccccc3nc2Nc2ccc3c(c2)OCO3)cc1 returned APOBEC3A inh -1, ALR inh -12, PHOSPHO1 block -14 and APOBEC3G inh -9.
COc1ccccc1-c1nnc(SCCN2CCOCC2)n1-c1ccc(C)cc1 was read as APOBEC3A inh 3, rCAG binder -7, ALR inh 12, aDG glyco act 0, PHOSPHO1 block 69* and APOBEC3G inh 1.
Cc1cccc(Nc2nnc(SCC(=O)Nc3ccc(C(=O)O)cc3)s2)c1 was read as APOBEC3A inh -2, rCAG binder 17, ALR inh 94*, aDG glyco act 0, PHOSPHO1 block -23 and APOBEC3G inh -15.
For C/C(=N\Nc1nc(C)cc(-c2ccccc2)n1)c1ccc(O)cc1 the results were APOBEC3A inh -4, rCAG binder -2, ALR inh 96*, aDG glyco act 1, PHOSPHO1 block -3 and APOBEC3G inh -5.
Screening CCC1=NN2C(=N)/C(=C\c3ccc(OCCOc4ccccc4)c(OC)c3)C(=O)N=C2S1 returned APOBEC3A inh -6, rCAG binder 8, ALR inh 7, PHOSPHO1 block 14 and APOBEC3G inh -2.
Screening CC1CCCN(C(=S)Nc2ccc(Nc3ccccc3)cc2)C1 (centres undefined) returned APOBEC3A inh -3, rCAG binder 2, ALR inh 99*, aDG glyco act 0, PHOSPHO1 block -2 and APOBEC3G inh -2.
For C=CCn1c(SCC(=O)OC)nc2sc3c(c2c1=O)CCN(C)C3 the results were APOBEC3A inh 3, ALR inh 99*, PHOSPHO1 block 7 and APOBEC3G inh 1.
COc1ccc2nc(NC(=S)NC(=O)c3ccco3)sc2c1 was read as APOBEC3A inh -3, rCAG binder 8, ALR inh -2, aDG glyco act 0, PHOSPHO1 block 2 and APOBEC3G inh -8.
For CS(=O)(=O)C1=NSC2=NC(=O)/C(=C\c3ccc(-c4ccccc4)o3)C(=N)N21 the results were ALR inh 97* and PHOSPHO1 block 7.
`Cc1ccc(OCCN2CCC2(C)C(=O)NCc2ccc(C(F)(F)F)cc2)cc1` (centres undefined) gave rCAG binder -1 and aDG glyco act 0.
O=C(NC(=S)Nc1ccccc1N1CCCC1)c1ccccc1[N+](=O)[O-] was read as rCAG binder 0, ALR inh 98*, aDG glyco act 0 and PHOSPHO1 block 16.
For COCCNc1nc(-c2ccc(OC)cc2C)c2sc(-c3ccccc3)cc2n1 the results were rCAG binder 6 and aDG glyco act 0.
